Among the data in PubChem BioAssay (NCI) are growth values, retold here.

Molecules are shown by their SMILES. Compounds without any hit were thinned out: in the full panel of roughly 83,000, 20% have a hit.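 A percent growth of 40 corresponds to 60% growth inhibition; 0 means no net growth; -100 means all cells died. Active threshold: below 10.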 Values without a mark were called inactive. The source made the active and inactive calls.

Common to all, as to test: NCI-60 one-dose screen, 48 h (100 = growth as untreated, 0 = no growth, -100 = all killed)
Common to all, as to settings: 10 µM unless noted

The test system of test [1] is T-47D breast.
Test [2] relates to BT-549 breast.
Test [3] deals with MDA-MB-435 melanoma.
Test [4] concerns SW-620 colon.
For test [5], the system named is MCF7 breast.
For test [6], the system named is HCT-116 colon.
The test system of test [7] is HCC-2998 colon.
Test [8] deals with KM12 colon.

`O=C1c2cccnc2C(=O)c2c1c(C(=O)OCCc1ccccn1)c1ccccn21`: the growth was -6.8% (active) in test [1]; -35.2% (active) in test [2]; -10.7% (active) in test [3]; 2.3% (active) in test [4]; -56.8% (active) in test [5]; -48.3% (active) in test [6]. For the same compound, the growth in test [7] was -70.3% (active); in test [8], 4.35% (active).

`CCOC(=O)/C(=C(/C)NCC(C)C)c1cc(O)c(O)c2c(C)cc(=O)[nH]c12`: the growth in test [1] is 34.7%; in test [2] it was 63%; in test [3] it was 60.9%; in test [4], 31.8%; in test [5], 29.4%; in test [6] it was 10.1%. Further, the growth is 61.9% in test [7] and 61.5% in test [8].

Turning to `COc1cc2c3c(c4c5ccccc5[nH]c4c2c(OC)c1OC)C(=O)N(CCN1CCCCC1)C3=O`, the growth in test [1] is 59.5%; in test [2], 96.6%; in test [3] it was 33.7%; in test [4], -66.4% (active); in test [5], -56.3% (active); in test [6], -85.6% (active). The growth in test [7] is 22.3%; in test [8], -20% (active).

On to `CCOC(=O)C(CCN(C)C)c1ccccc1` (stereo not drawn), for which the growth is 103% in test [1]; 97.3% in test [2]; 107% in test [3]; 108% in test [4]; 92.7% in test [5]; 104% in test [6]. The growth in test [7] is 96.3%; in test [8], 104%.

`CCCCn1c(NC(C)=O)c(S(=O)(=O)c2ccccc2)c2nc3ccccc3nc21`: the growth in test [1] is 79.9%; in test [2], 103%; in test [3], 106%; in test [4], 109%; in test [5], 98.4%; in test [6], 127%. In addition, the growth is 113% in test [7] and 103% in test [8].

As to `COc1cc(/C=C/C(=O)N2CCN(C(=O)c3cc(OC)c(OC)c(OC)c3)CC2)ccc1OCCCOc1cc2c(cc1OC)C(=O)N1CCC[C@H]1C=N2`, the growth in test [1] is 7.16% (active); in test [2], -55.9% (active); in test [3], -66.4% (active); in test [4] it was 4.48% (active); in test [5], 7.86% (active); in test [6] it was 7.83% (active). The growth is -39% (active) in test [7] and -19.5% (active) in test [8].

As to `CC[C@@H](C(=O)[C@@H](C)[C@@H](O)[C@H](C)[C@@H]1O[C@@H]([C@@H](CC)C(=O)ONC(=O)c2ccccc2O)CC[C@@H]1C)C1O[C@]2(C=CC(=O)[C@]3(CC[C@@](C)([C@H]4CC[C@](O)(CC)[C@H](C)O4)O3)O2)[C@H](C)C[C@@H]1C` (stereo partly drawn), the growth in test [1] is 12.4%; in test [2] it was 36.2%; in test [3], 63%; in test [4], 40.8%; in test [5], 17.8%; in test [6], 36.7%. The growth in test [7] was 58.7%; in test [8], 51.3%.

With `CCN(CC)CCOc1ccc2c(-c3ccccc3)c(-c3ccc(OC)cc3)c(=O)oc2c1`, the growth in test [1] was 51.4%; in test [2] it was 90.6%; in test [3], 41.3%; in test [4], 39.4%; in test [5], 61.3%; in test [6], 30%. In addition, the growth in test [7] was 90.9%; in test [8] it was 60.4%.

Take `O=C(O)c1cn(C2CC2)c2cc(N3CCN(C(=O)N4CCOCC4)CC3)c(F)cc2c1=O`: the growth in test [1] was 110%; in test [2], 95.7%; in test [3], 105%; in test [4] it was 112%; in test [5], 103%; in test [6], 110%. Further, the growth in test [7] is 107%; in test [8] it was 104%.

`Cc1cc(NCCCNc2ccnc3cc(Cl)ccc23)nc(Nc2ccc(C(=O)N3CCCCC3)cc2)n1`: the growth was -32.8% (active) in test [1]; 69.8% in test [2]; -72.5% (active) in test [3]; -0.272% (active) in test [4]; 6.95% (active) in test [5]; -38.3% (active) in test [6]. Also, the growth in test [7] was 0.124% (active); in test [8] it was 26.1%.

On to `CN(C)CCCn1c2c(c3cnccc3c1=O)C(=O)c1ccccc1-2`, for which the growth is -5.32% (active) in test [1]; 6.92% (active) in test [2]; 3.83% (active) in test [3]; -6.01% (active) in test [4]; -3.97% (active) in test [5]; -12.6% (active) in test [6]. Also, the growth in test [7] is 3.98% (active); in test [8], 3.16% (active).

As for `COc1cc2c(c(OC)c1OC)CCC(c1cccc(C(=O)Nc3ccc(Br)cc3)c1)O2` (stereo not drawn), the growth in test [1] was 28.9%; in test [2], 69%; in test [3] it was 81.9%; in test [4], 88.7%; in test [5], 67.1%; in test [6], 60.6%. Moreover, the growth is 71.5% in test [7] and 65.2% in test [8].

As for `O=C(/C=C/c1ccco1)Nc1ncc(Cc2cc(Cl)ccc2Cl)s1`, the growth is 37.4% in test [1]; 17.1% in test [2]; -47.3% (active) in test [3]; 20.6% in test [4]; 13.3% in test [5]; 16.3% in test [6]. Further, the values for the growth in test [7] and in test [8] were 13.9% and 10.4%, respectively.

As for `COc1cc2ncnc(Nc3ccc(F)c(Cl)c3)c2cc1OCC(=O)N1CCOCC1`, the growth is 53.5% in test [1]; 98.5% in test [2]; 102% in test [3]; 102% in test [4]; 83.9% in test [5]; 84% in test [6]. The growth in test [7] was 94.3%; in test [8], 94.4%.

For the compound `CCN(CC)c1ccc(-c2cc(-c3cc(OC)c(OC)c(OC)c3)nc(N3CCC(O)CC3)c2C#N)cc1`, the growth in test [1] is 2.08% (active); in test [2], -1.42% (active); in test [3], -40.8% (active); in test [4], 9.95% (active); in test [5] it was -33.3% (active); in test [6] it was -51% (active). For the same compound, the values for the growth in test [7] and in test [8] were -10.5% (active) and -26.8% (active), respectively.

For the compound `Cc1ccc2nc(-c3ccc(C(=O)N/N=C/c4ccc([N+](=O)[O-])cc4)cc3)[nH]c2c1`, the growth was 91.1% in test [1]; 106% in test [2]; 102% in test [3]; 106% in test [4]; 88.3% in test [5]; 103% in test [6]. The growth was 105% in test [7] and 97.6% in test [8].
